# Laboratory results from the supplement of paper PMC8728848.
# This is one part of a sample in which the strongest signals are shown more often than they occur.
# B1: Epa21 (Candida glabrata) (protein)
# chain: MGSSHHHHHHSSGLVPRGSHMASTPNIESHPQGCSPVDTSGIKPGLKMDLYRFPITPPGTGCWSWDWLTVTPDFPRSGYWKWPKIAEVDGVVGPLHLDSGHPTCDPLTSVLPHGFNYLQSITTTNFTMVLHGYFVPKQSGKYTFEFKADDALLLNLGAGNAFSCCDYNNSQYNQGEYLAYAIWSKNNQTATLYLEKGIYYPIRVFYHNRCCGAYMDVVYYFNDSPIPNRDFSGLLFSIPDSDSCDANI
# Experiments:
# Test in all cases: glycan array binding signal (z-score within array); higher = stronger binding
# Settings in all cases: glycan notation: IUPAC condensed, linker removed
# [1] = target: Fuc(a1-2)Gal(b1-4)Fuc(a1-3)]GlcNAc(b1-2)Man(a1-3)[Fuc(a1-2)Gal(b1-4)[Fuc(a1-3)]GlcNAc(b1-2)Man(a1-6)]Man(b1-4)GlcNAc(b1-4)GlcNAc
# In short: (§1)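 Glycan array binding is given as a within-array Z-score, which can be read as non-binding when negative. The arrays, 3228 of them, came from the Consortium for Functional Glycomics database and were retained only where the protein sequence was available. Z-scores were averaged across arrays of the same protein sequence at different concentrations or buffers and across linkers.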
# [2] = target: Fuc(a1-2)Gal(b1-4)GlcNAc(b1-3)[Fuc(a1-2)Gal(b1-4)GlcNAc(b1-6)]GalNAc
# In short: as §1
# [3] = target: Fuc(a1-2)Gal6S(b1-3)GlcNAc6S
# In short: as §1
# [4] = target: Fuc(a1-2)[Gal(a1-3)]Gal(b1-3)GlcNAc(b1-2)Man(a1-3)[Fuc(a1-2)[Gal(a1-3)]Gal(b1-3)GlcNAc(b1-2)Man(a1-6)]Man(b1-4)GlcNAc(b1-4)GlcNAc
# In short: as §1
# [5] = target: Fuc(a1-2)[Gal(a1-3)]Gal(b1-4)GlcNAc(b1-6)GalNAc
# In short: as §1
# [6] = target: Fuc(a1-2)[GalNAc(a1-3)]Gal(b1-4)GlcNAc(b1-6)GalNAc
# In short: as §1
# [7] = target: Fuc(a1-2)[GalNAc(a1-3)]Gal(b1-4)[Fuc(a1-3)]GlcNAc
# In short: as §1
# [8] = target: Fuc(a1-3)[Gal(b1-4)]GlcNAc(b1-2)Man
# In short: as §1
# [9] = target: Fuc(a1-3)[Gal(b1-4)]GlcNAc(b1-3)Gal(b1-4)[Fuc(a1-3)]GlcNAc
# In short: as §1
# Fuc(b1-3)GlcNAc = target: Fuc(b1-3)GlcNAc
# In short: as §1
# Gal(a1-3)Gal(b1-4)Glc = target: Gal(a1-3)Gal(b1-4)Glc
# In short: as §1
# [10] = target: Gal(a1-3)Gal(b1-4)GlcNAc(b1-3)GalNAc
# In short: as §1
# Gal(a1-3)GalNAc = target: Gal(a1-3)GalNAc
# In short: as §1
# Gal(a1-4)GlcNAc = target: Gal(a1-4)GlcNAc
# In short: as §1
# [11] = target: Gal(b1-3)GlcNAc(b1-3)Gal(b1-4)GlcNAc
# In short: as §1
# [12] = target: Gal(b1-3)GlcNAc(b1-3)Gal(b1-4)[Fuc(a1-3)]GlcNAc(b1-6)[Gal(b1-3)GlcNAc(b1-3)]Gal(b1-4)Glc
# In short: as §1
# [13] = target: Gal(b1-3)GlcNAc(b1-3)GalNAc
# In short: as §1
# [14] = target: Gal(b1-4)GlcNAc(b1-2)Man(a1-3)[Gal(b1-4)GlcNAc(b1-2)Man(a1-6)][GlcNAc(b1-4)]Man(b1-4)GlcNAc(b1-4)[Fuc(a1-6)]GlcNAc
# In short: as §1
# [15] = target: Gal(b1-4)GlcNAc(b1-3)Gal(b1-4)GlcNAc(b1-3)Gal(b1-4)GlcNAc(b1-2)Man(a1-3)[Gal(b1-4)GlcNAc(b1-3)Gal(b1-4)GlcNAc(b1-3)Gal(b1-4)GlcNAc(b1-2)Man(a1-6)]Man(b1-4)GlcNAc(b1-4)GlcNAc
# In short: as §1
# [16] = target: Gal(b1-4)GlcNAc(b1-3)Gal(b1-4)GlcNAc(b1-3)[Gal(b1-4)GlcNAc(b1-3)Gal(b1-4)GlcNAc(b1-6)]GalNAc
# In short: as §1
# [17] = target: Gal(b1-4)GlcNAc(b1-3)Gal(b1-4)GlcNAc(b1-6)[Gal(b1-3)]GalNAc
# In short: as §1
# [18] = target: Gal(b1-4)GlcNAc(b1-3)Gal(b1-4)[Fuc(a1-3)]GlcNAc(b1-3)Gal(b1-4)[Fuc(a1-3)]GlcNAc
# In short: as §1
# [19] = target: Gal(b1-4)GlcNAc(b1-6)GalNAc
# In short: as §1
# Gal6S(b1-4)Glc6S = target: Gal6S(b1-4)Glc6S
# In short: as §1
# Gal6S(b1-4)GlcNAc6S = target: Gal6S(b1-4)GlcNAc6S
# In short: as §1
# [20] = target: GalNAc(b1-4)GlcNAc(b1-2)Man(a1-3)[GalNAc(b1-4)GlcNAc(b1-2)Man(a1-6)]Man(b1-4)GlcNAc(b1-4)GlcNAc
# In short: as §1
# GlcA(b1-3)GlcNAc = target: GlcA(b1-3)GlcNAc
# In short: as §1
# [21] = target: GlcNAc(a1-4)Gal(b1-4)GlcNAc
# In short: as §1
# [22] = target: GlcNAc(b1-2)Gal(b1-3)GalNAc
# In short: as §1
# [23] = target: GlcNAc(b1-6)Gal(b1-4)GlcNAc
# In short: as §1
# [24] = target: Man(a1-2)Man(a1-2)Man(a1-6)[Man(a1-3)]Man
# In short: as §1
# [25] = target: Man(a1-3)[Man(a1-6)]Man(a1-6)[Man(a1-3)]Man
# In short: as §1
# [26] = target: Neu5Ac(a2-3)Gal(b1-3)GlcNAc(b1-3)Gal(b1-3)GlcNAc
# In short: as §1
# [27] = target: Neu5Ac(a2-3)Gal(b1-3)GlcNAc(b1-3)Gal(b1-4)GlcNAc
# In short: as §1
# [28] = target: Neu5Ac(a2-3)Gal(b1-3)[Neu5Ac(a2-6)]GlcNAc(b1-3)[Fuc(a1-3)[Gal(b1-4)]GlcNAc(b1-6)]Gal(b1-4)Glc
# In short: as §1
# [29] = target: Neu5Ac(a2-3)Gal(b1-4)GlcNAc(b1-2)Man
# In short: as §1
# [30] = target: Neu5Ac(a2-3)Gal(b1-4)GlcNAc(b1-3)Gal(b1-4)GlcNAc(b1-3)GalNAc
# In short: as §1
# [31] = target: Neu5Ac(a2-3)Gal(b1-4)GlcNAc(b1-3)[Neu5Ac(a2-3)Gal(b1-4)GlcNAc(b1-6)]GalNAc
# In short: as §1
# [32] = target: Neu5Ac(a2-3)Gal(b1-4)[Fuc(a1-3)]GlcNAc(b1-3)GalNAc
# In short: as §1
# [33] = target: Neu5Ac(a2-6)Gal(b1-4)GlcNAc(b1-2)Man
# In short: as §1
# [34] = target: Neu5Ac(a2-6)Gal(b1-4)GlcNAc(b1-2)Man(a1-3)[Gal(b1-4)GlcNAc(b1-2)Man(a1-6)]Man(b1-4)GlcNAc(b1-4)GlcNAc
# In short: as §1
# [35] = target: Neu5Ac(a2-6)Gal(b1-4)GlcNAc(b1-3)Gal(b1-4)GlcNAc
# In short: as §1
# [36] = target: Neu5Ac(a2-6)Gal(b1-4)GlcNAc(b1-3)Gal(b1-4)GlcNAc(b1-2)Man(a1-3)[Neu5Ac(a2-6)Gal(b1-4)GlcNAc(b1-3)Gal(b1-4)GlcNAc(b1-2)Man(a1-6)]GalNAc
# In short: as §1
# [37] = target: Neu5Ac(a2-6)Gal(b1-4)GlcNAc(b1-3)Gal(b1-4)GlcNAc(b1-3)Gal(b1-4)GlcNAc(b1-2)Man(a1-3)[Neu5Ac(a2-6)Gal(b1-4)GlcNAc(b1-3)Gal(b1-4)GlcNAc(b1-3)Gal(b1-4)GlcNAc(b1-2)Man(a1-6)]GalNAc
# In short: as §1
# [38] = target: Neu5Ac(a2-6)Gal(b1-4)GlcNAc(b1-3)Gal(b1-4)[Fuc(a1-3)]GlcNAc(b1-3)Gal(b1-4)[Fuc(a1-3)]GlcNAc
# In short: as §1
# [39] = target: Neu5Ac9Ac(a2-3)Gal(b1-3)GlcNAc
# In short: as §1
binder,measurement,setting,value
B1,glycan array binding signal (z-score),[1],2.49
same,glycan array binding signal (z-score),[2],-0.296
same,glycan array binding signal (z-score),[3],4.29
same,glycan array binding signal (z-score),[4],-0.507
same,glycan array binding signal (z-score),[5],-0.214
same,glycan array binding signal (z-score),[6],-0.634
same,glycan array binding signal (z-score),[7],-0.093
same,glycan array binding signal (z-score),[8],-0.558
same,glycan array binding signal (z-score),[9],0.064
same,glycan array binding signal (z-score),Fuc(b1-3)GlcNAc,-1.01
same,glycan array binding signal (z-score),Gal(a1-3)Gal(b1-4)Glc,-0.176
same,glycan array binding signal (z-score),[10],1.03
same,glycan array binding signal (z-score),Gal(a1-3)GalNAc,-0.135
same,glycan array binding signal (z-score),Gal(a1-4)GlcNAc,4.26
same,glycan array binding signal (z-score),[11],-0.56
same,glycan array binding signal (z-score),[12],-0.438
same,glycan array binding signal (z-score),[13],-0.317
same,glycan array binding signal (z-score),[14],-0.687
same,glycan array binding signal (z-score),[15],2.55
same,glycan array binding signal (z-score),[16],1.89
same,glycan array binding signal (z-score),[17],2.73
same,glycan array binding signal (z-score),[18],-0.493
same,glycan array binding signal (z-score),[19],-0.047
same,glycan array binding signal (z-score),Gal6S(b1-4)Glc6S,2.89
same,glycan array binding signal (z-score),Gal6S(b1-4)GlcNAc6S,3.19
same,glycan array binding signal (z-score),[20],0.288
same,glycan array binding signal (z-score),GlcA(b1-3)GlcNAc,0.14
same,glycan array binding signal (z-score),[21],-0.35
same,glycan array binding signal (z-score),[22],-0.466
same,glycan array binding signal (z-score),[23],0.013
same,glycan array binding signal (z-score),[24],-0.531
same,glycan array binding signal (z-score),[25],-0.026
same,glycan array binding signal (z-score),[26],-0.487
same,glycan array binding signal (z-score),[27],-0.39
same,glycan array binding signal (z-score),[28],-0.237
same,glycan array binding signal (z-score),[29],2.68
same,glycan array binding signal (z-score),[30],3.03
same,glycan array binding signal (z-score),[31],0.888
same,glycan array binding signal (z-score),[32],1.87
same,glycan array binding signal (z-score),[33],-0.212
same,glycan array binding signal (z-score),[34],-0.438
same,glycan array binding signal (z-score),[35],-0.589
same,glycan array binding signal (z-score),[36],2.55
same,glycan array binding signal (z-score),[37],5.42
same,glycan array binding signal (z-score),[38],-0.189
same,glycan array binding signal (z-score),[39],-0.318
